For three compounds, outcome and AC50 results are on record in PubChem BioAssay (EPA / NIEHS).

As usually defined, the AC50 is the concentration giving half of the maximal activity seen.

The nature of assay [1]: ATG_E_Box_CIS: Attagene CIS-FACTORIAL HepG2 Assay for human Enhancer Box (E-box) (AID 2282936). As to conditions: HepG2 E-box cis-reporter transcription, actives raise or lower the signal. The method, boiled down: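 E-box-driven reporter transcripts measured in transiently transfected HepG2 after 24 h exposure: RNA reverse-transcribed, PCR-amplified, fluorescently labelled, digested and resolved by capillary electrophoresis. Gain or loss relative to DMSO.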

The nature of assay [2]: ATG_M_61_CIS: Attagene CIS-FACTORIAL HepG2 Assay for M61 Transcription Factor (Internal Marker) (AID 2282937). As to conditions: HepG2 Attagene CIS-FACTORIAL M61 internal marker reporter; actives raise or lower the signal. In short, it runs like this: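 Human liver HepG2, transient MRTU transfection (cis promoter elements), 24 h compound. Total RNA → oligo(dT) RT → PCR → FAM label → HpaI → CE. Internal background marker; bidirectional fitting, DMSO = baseline.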

Assay [3] in a line: ATG_EGR_CIS: Attagene CIS-FACTORIAL HepG2 Assay for human Early Growth Response 1 (EGR1) (AID 2282938). As to conditions: HepG2 Attagene CIS-FACTORIAL EGR reporter mRNA; actives raise or lower the signal. In short, it runs like this:
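Transient transfection of human HepG2 with multiple cis-regulated reporter units, chemical exposure 24 h, total RNA isolated. Reverse transcription, PCR, fluorescent labelling and capillary electrophoresis quantify reporter transcripts; activity fitted bidirectionally against DMSO.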

A short description of assay [4]: ATG_M_19_CIS: Attagene CIS-FACTORIAL HepG2 Assay for M19 Transcription Factor (Internal Marker) (AID 2282939). As to conditions: HepG2 Attagene CIS-FACTORIAL M19 internal marker reporter; actives raise or lower the signal. The method, boiled down: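 HepG2 cells transiently transfected with cis-regulated multiplexed reporter units, dosed 24 h. Reporter mRNA quantified by RT-PCR and capillary electrophoresis; internal background marker fitted bidirectionally versus DMSO.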

Assay [5] in a line: ATG_ERE_CIS: Attagene CIS-FACTORIAL HepG2 Assay for Estrogen Response Element (ERE) (AID 2282940). As to conditions: HepG2 ERE cis-reporter, Attagene RNA transcript; actives raise or lower the signal. In short, it runs like this:
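HepG2 cells transiently transfected with multiplexed cis-element reporter units, measuring endogenous transcription factor activity; ERE reporter mRNA quantified after 24 h exposure by RT-PCR, fluorescent labelling, HpaI digestion and capillary electrophoresis. Bidirectional change versus DMSO.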

The nature of assay [6]: ATG_Ets_CIS: Attagene CIS-FACTORIAL HepG2 Assay for human Erythroblast Transformation Specific (ETS) (AID 2282941). As to conditions: HepG2 ETS cis-reporter transcription, actives raise or lower the signal. The method, boiled down:
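Multiplexed reporter transcript profiling: HepG2, 24 h treatment, total RNA to cDNA, PCR, 6-FAM labelling, HpaI cut, capillary electrophoresis. Gain- or loss-of-signal fitted against DMSO.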

Assay [7] deals with Hepatocyte nuclear factor 3-beta (Homo sapiens) (UniProt Q9Y261). Nature of the assay: ATG_FoxA2_CIS: Attagene CIS-FACTORIAL HepG2 Assay for human Forkhead box A2 (FOXA2) (AID 2282942). As to conditions: HepG2 cis-reporter transcription factor activity, 24 h; actives raise or lower the signal. In short, it runs like this: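 Transient MRTU transfection of HepG2 liver cells; 24 h treatment; total RNA → oligo(dT) RT → PCR → FAM primer extension → HpaI cut → CE. Bidirectional fit vs DMSO.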

A short description of assay [8]: ATG_FoxO_CIS: Attagene CIS-FACTORIAL HepG2 Assay for human Forkhead box O (FoxO) (AID 2282943). As to conditions: HepG2 Attagene cis-reporter, FoxO element, mRNA; actives raise or lower the signal. In short, it runs like this:
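Human hepatoma HepG2 cells carry transiently introduced reporter transcription units controlled by cis promoter elements. Chemical treatment lasted 24 h, and mRNA signal was compared with DMSO.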

Assay [9] can be described thus: ATG_GATA_CIS: Attagene CIS-FACTORIAL HepG2 Assay for human GATA Binding Protein (AID 2282944). As to conditions: HepG2 GATA cis-element reporter, Attagene multiplex mRNA; actives raise or lower the signal. The method, boiled down:
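HepG2 cells transiently transfected with multiplexed cis-element reporter units measure endogenous GATA activity; after 24 h compound exposure, reporter mRNA quantified by RT-PCR and capillary electrophoresis. Changes fitted in both directions vs DMSO.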

Assay [10] in a line: ATG_GLI_CIS: Attagene CIS-FACTORIAL HepG2 Assay for human Zinc Finger Protein GLI1 (AID 2282945). As to conditions: HepG2, Attagene cis-factorial reporter mRNA, GLI element; actives raise or lower the signal. The method, boiled down:
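Bidirectional curve fits relative to DMSO, using reporter mRNA levels from RT-PCR plus capillary electrophoresis. Cells were HepG2 transiently carrying cis-regulated reporter constructs, harvested 24 h after dosing.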

The target in assay [11] is Bile acid receptor (Homo sapiens) (UniProt Q96RI1). Nature of the assay: ATG_IR1_CIS: Attagene CIS-FACTORIAL HepG2 Assay for human Nuclear Receptor Subfamily 1 Group H Member 4 (NR1H4), IR1 submotif (AID 2282946). As to conditions: IR1 reporter transcription, actives raise or lower the signal. The method, boiled down: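 HepG2 cells transiently transfected with multiplexed cis-element reporter units read endogenous transcription factor activity. After 24 h compound exposure, reporter mRNA was quantified by RT-PCR, fluorescent labelling, HpaI digestion and capillary electrophoresis; bidirectional fitting versus DMSO baseline.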

A short description of assay [12]: ATG_ISRE_CIS: Attagene CIS-FACTORIAL HepG2 Assay for human Interferon Regulatory Factor 1 (IRF1) binding to an Interferon-Stimulated Response Element (ISRE) (AID 2282948). As to conditions: HepG2 ISRE cis-reporter (Attagene), mRNA transcription readout; actives raise or lower the signal. In short, it runs like this:
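Signal reflects induction or loss of ISRE-linked reporter mRNA in transiently transfected HepG2 cells after a 24 h treatment, detected by fluorescent RT-PCR fragments on capillary electrophoresis and normalised to DMSO.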

Assay [13] can be described thus: ATG_M_32_CIS: Attagene CIS-FACTORIAL HepG2 Assay for M32 Transcription Factor (Internal Marker) (AID 2282949).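 Further: background control marker of the multiplexed CIS panel rather than a real target.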 As to conditions: HepG2 Attagene cis-factorial M32 reporter, mRNA; actives raise or lower the signal. The method, boiled down:
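HepG2 human liver cells transiently transfected with cis-promoter-driven multiple reporter transcription units, dosed 24 h. Reporter mRNA quantified by RT-PCR, FAM-labelled primer extension, HpaI digest and capillary electrophoresis; bidirectional fit versus DMSO baseline.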

Assay [14] addresses Hypoxia-inducible factor 1-alpha (Homo sapiens) (UniProt Q16665). In words: ATG_HIF1a_CIS: Attagene CIS-FACTORIAL HepG2 Assay for human Hypoxia Inducible Factor 1 (HIF1A) (AID 2282951). As to conditions: HepG2 Attagene cis-factorial HIF1a reporter transcription; actives raise or lower the signal. In short, it runs like this: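 Transient MRTU transfection of human HepG2 liver cells, 24 h compound treatment, then total RNA isolation, oligo(dT) reverse transcription, PCR amplification, fluorescent labelling and capillary electrophoresis of reporter fragments. Gain or loss relative to DMSO.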

The target of assay [15] is Hepatocyte nuclear factor 6 (Homo sapiens) (UniProt Q9UBC0). Nature of the assay: ATG_HNF6_CIS: Attagene CIS-FACTORIAL HepG2 Assay for human Hepatocyte Nuclear Factor 6 (HNF6) (AID 2282952). As to conditions: HepG2 Attagene cis-factorial HNF6 reporter transcription; actives raise or lower the signal. In short, it runs like this:
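Endogenous factor activity read in transiently transfected HepG2 via promoter-regulated reporter transcripts. RNA harvested 24 h post-dosing, reverse-transcribed, PCR-amplified, FAM-labelled, HpaI-digested and resolved by capillary electrophoresis; fitted in both directions against DMSO.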

The target in assay [16] is Heat shock factor protein 1 (Homo sapiens) (UniProt Q00613). In words: ATG_HSE_CIS: Attagene CIS-FACTORIAL HepG2 Assay for human Heat Shock Transcription Factor 1 (HSE) (AID 2282953). As to conditions: HepG2 HSE cis-reporter, Attagene RNA transcription; actives raise or lower the signal. The method, boiled down: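 HepG2 cells transfected with cis-promoter reporter units sensing endogenous transcription factor activity; reporter mRNA quantified 24 h post-dose by RT-PCR and capillary electrophoresis of 6-FAM-labelled products. Bidirectional fitting against DMSO.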

The nature of assay [17]: ATG_MRE_CIS: Attagene CIS-FACTORIAL HepG2 Assay for human Metal Responsive Element (MRE) (AID 2282954). As to conditions: HepG2 MRE cis-reporter transcription, Attagene multiplex; actives raise or lower the signal. The method, boiled down: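 Endogenous MRE-dependent transcription read as reporter mRNA in transiently transfected human HepG2 cells at 24 h. RNA reverse-transcribed, PCR-amplified, labelled and resolved by capillary electrophoresis; gain or loss relative to DMSO.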

A short description of assay [18]: ATG_PBREM_CIS: Attagene CIS-FACTORIAL HepG2 Assay for human Phenobarbital-responsive Enhancer Module (PBREM) (AID 2282955). As to conditions: HepG2 PBREM cis-reporter, Attagene multiplexed transcription; actives raise or lower the signal. In short, it runs like this: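 Endogenous transcription factors in human liver HepG2 cells drive a PBREM cis-element reporter, whose transcript level after 24 h treatment is quantified by RT-PCR with capillary electrophoresis; activity fitted in both directions against DMSO.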

The nature of assay [19]: ATG_GRE_CIS: Attagene CIS-FACTORIAL HepG2 Assay for human Glucocorticoid Response Elements (GRE) (AID 2282947). As to conditions: HepG2 GRE cis-reporter, Attagene multiplex mRNA; actives raise or lower the signal. In short, it runs like this: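 Reporter transcripts read by RT-PCR with capillary electrophoresis fluorescence after a 24 h chemical exposure of HepG2 cells transiently transfected with multiple cis-element reporter units. Gain or loss fitted against DMSO.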

Assay [20] is described as follows: ATG_M_06_CIS: Attagene CIS-FACTORIAL HepG2 Assay for M06 Transcription Factor (Internal Marker) (AID 2282950). As to conditions: HepG2 Attagene CIS-FACTORIAL M06 internal marker reporter; actives raise or lower the signal. In short, it runs like this: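 Internal background marker within multiplexed cis-reporter HepG2 system. Cells transiently transfected, dosed 24 h; reporter mRNA measured by RT-PCR, HpaI digestion and capillary electrophoresis. Bidirectional fit relative to DMSO.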

The source made the active and inactive calls. How the source made its calls: active means hit-call score of the fitted dose curve at least 0.9, where 1 is the maximum; inactive means score below 0.9.

Bile acid receptor (Homo sapiens), sequence (Q96RI1 whole entry, looked up): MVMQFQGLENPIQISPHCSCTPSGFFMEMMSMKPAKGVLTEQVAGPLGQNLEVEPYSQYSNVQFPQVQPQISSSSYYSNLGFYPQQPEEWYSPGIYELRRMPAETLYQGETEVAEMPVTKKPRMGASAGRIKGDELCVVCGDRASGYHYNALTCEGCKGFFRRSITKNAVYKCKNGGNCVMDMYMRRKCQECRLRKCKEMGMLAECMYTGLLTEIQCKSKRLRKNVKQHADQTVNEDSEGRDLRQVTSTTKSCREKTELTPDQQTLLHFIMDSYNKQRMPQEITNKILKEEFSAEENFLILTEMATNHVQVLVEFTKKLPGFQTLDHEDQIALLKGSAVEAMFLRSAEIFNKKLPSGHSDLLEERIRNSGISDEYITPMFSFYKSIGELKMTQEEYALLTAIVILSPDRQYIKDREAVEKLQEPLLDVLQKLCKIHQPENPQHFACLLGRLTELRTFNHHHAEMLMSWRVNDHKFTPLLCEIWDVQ
Hepatocyte nuclear factor 6 (Homo sapiens), sequence (Q9UBC0 whole entry, looked up): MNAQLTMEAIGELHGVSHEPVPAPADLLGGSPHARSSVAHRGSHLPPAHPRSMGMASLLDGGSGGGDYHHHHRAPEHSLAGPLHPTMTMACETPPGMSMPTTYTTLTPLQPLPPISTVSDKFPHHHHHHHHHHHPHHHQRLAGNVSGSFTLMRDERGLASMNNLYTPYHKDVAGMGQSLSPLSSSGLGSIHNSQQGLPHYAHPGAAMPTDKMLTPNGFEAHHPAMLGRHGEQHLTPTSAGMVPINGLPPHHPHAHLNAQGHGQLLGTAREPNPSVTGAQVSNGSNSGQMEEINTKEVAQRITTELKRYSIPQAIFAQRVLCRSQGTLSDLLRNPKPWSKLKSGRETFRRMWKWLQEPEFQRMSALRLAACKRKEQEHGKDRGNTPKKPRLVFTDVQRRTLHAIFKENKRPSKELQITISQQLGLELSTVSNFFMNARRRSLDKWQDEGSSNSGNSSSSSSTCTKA
Hepatocyte nuclear factor 3-beta (Homo sapiens), sequence (Q9Y261 whole entry, looked up): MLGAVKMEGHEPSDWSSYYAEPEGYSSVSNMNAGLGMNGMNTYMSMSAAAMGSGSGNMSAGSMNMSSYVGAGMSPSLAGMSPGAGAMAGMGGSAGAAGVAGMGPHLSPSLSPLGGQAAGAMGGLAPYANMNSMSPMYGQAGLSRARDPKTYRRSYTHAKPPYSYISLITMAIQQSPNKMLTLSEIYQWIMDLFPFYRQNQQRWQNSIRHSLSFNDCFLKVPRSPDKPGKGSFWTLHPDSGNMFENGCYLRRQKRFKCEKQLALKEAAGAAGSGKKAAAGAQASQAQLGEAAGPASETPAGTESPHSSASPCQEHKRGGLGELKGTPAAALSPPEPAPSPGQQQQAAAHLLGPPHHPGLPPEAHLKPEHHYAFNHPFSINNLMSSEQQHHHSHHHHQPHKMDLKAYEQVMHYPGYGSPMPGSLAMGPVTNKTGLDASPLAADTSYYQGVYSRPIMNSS
Hypoxia-inducible factor 1-alpha (Homo sapiens), sequence (Q16665 whole entry, looked up, the tested form may be a part): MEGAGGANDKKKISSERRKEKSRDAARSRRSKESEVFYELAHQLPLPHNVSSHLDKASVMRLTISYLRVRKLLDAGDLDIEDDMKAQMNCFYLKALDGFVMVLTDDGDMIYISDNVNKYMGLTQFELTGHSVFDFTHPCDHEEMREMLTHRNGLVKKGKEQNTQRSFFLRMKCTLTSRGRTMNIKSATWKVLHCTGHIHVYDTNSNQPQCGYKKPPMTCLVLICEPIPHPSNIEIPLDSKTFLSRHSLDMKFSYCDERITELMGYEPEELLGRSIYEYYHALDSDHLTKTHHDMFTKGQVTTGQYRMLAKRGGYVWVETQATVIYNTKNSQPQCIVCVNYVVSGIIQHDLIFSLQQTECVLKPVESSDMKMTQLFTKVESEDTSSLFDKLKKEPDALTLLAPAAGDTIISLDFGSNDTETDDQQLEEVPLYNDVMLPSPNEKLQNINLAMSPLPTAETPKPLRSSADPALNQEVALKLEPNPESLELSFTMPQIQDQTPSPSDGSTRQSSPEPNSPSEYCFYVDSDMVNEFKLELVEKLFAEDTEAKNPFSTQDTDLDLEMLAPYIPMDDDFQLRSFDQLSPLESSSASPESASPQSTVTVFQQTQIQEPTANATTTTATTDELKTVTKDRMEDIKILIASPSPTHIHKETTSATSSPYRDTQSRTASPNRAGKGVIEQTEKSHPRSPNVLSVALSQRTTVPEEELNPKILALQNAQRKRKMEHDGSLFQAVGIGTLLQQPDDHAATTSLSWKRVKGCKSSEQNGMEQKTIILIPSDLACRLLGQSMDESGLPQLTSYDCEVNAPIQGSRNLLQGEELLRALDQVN
Heat shock factor protein 1 (Homo sapiens), sequence (Q00613 whole entry, looked up): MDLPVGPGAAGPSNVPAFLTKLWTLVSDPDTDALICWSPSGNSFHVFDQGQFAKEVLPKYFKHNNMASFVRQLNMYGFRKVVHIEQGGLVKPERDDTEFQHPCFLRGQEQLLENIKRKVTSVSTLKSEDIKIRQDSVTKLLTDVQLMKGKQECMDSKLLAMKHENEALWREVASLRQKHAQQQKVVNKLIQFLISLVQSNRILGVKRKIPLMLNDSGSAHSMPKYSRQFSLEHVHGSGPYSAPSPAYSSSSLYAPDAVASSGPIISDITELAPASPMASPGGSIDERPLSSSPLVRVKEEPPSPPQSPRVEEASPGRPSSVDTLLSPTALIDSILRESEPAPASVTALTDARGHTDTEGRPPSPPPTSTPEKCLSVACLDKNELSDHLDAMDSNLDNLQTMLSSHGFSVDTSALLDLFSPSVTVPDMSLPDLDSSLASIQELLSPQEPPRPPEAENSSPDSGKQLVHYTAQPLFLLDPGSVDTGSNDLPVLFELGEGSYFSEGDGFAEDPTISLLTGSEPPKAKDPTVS

With `NNc1nc(-c2ccc(N)cc2)cs1`, the outcome in assay [1], in assay [2], in assay [3], in assay [4], in assay [5] and in assay [6] was inactive. Further, the result in assay [7], in assay [8], in [9], in assay [10], in assay [11] and in [12] was inactive. The result in assay [13], in assay [14], in assay [15], in assay [16], in assay [17] and in assay [18] was inactive.
As to `Clc1cccc(Cl)n1`, the outcome in assay [1], in assay [2], in [3], in assay [4], in assay [5] and in assay [6] was inactive. For the same compound, the call in [7], in assay [8], in [9], in [10], in assay [11] and in [19] was inactive. The compound was classed as inactive in [12], in assay [13], in assay [20], in [14], in [15] and in assay [16]. Also, the compound was called inactive in assay [17] and in assay [18].
In the case of `O=C(Nc1ccccc1)c1cc([N+](=O)[O-])ccc1Cl`, the outcome in assay [1], in assay [2], in assay [4], in assay [5], in [6] and in [7] was inactive. In addition, the outcome in assay [8], in [9], in [10], in [11], in [13] and in [20] was inactive. The compound was called inactive in assay [15] and in [18]. Also, the AC50 is 25.1 µM (active) in assay [3]; 38.3 µM (active) in assay [12]; 24.1 µM (active) in assay [14]; 154 µM (active) in [16]; 18.5 µM (active) in [17].
